# Screening results deposited in PubChem by The Scripps Research Institute Molecular Screening Center.
# Only some compounds are listed: those with a hit (about 1.1% of all), similar ones and a draw of the others.
# MOR-DOR ag-1: agonists of OPRM1-OPRD1 heterodimerization, primary screen, cell-based, luminescence; AID 504326, 2011; activation, % at 9.3 µM; cells; Mu-type opioid receptor (Homo sapiens) + Delta-type opioid receptor (Homo sapiens), …; actives 0.3% (n = 340,000);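 also: 0% = vehicle-treated cells and 100% = reference agonist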
# Target sequence (P35372 whole entry, looked up): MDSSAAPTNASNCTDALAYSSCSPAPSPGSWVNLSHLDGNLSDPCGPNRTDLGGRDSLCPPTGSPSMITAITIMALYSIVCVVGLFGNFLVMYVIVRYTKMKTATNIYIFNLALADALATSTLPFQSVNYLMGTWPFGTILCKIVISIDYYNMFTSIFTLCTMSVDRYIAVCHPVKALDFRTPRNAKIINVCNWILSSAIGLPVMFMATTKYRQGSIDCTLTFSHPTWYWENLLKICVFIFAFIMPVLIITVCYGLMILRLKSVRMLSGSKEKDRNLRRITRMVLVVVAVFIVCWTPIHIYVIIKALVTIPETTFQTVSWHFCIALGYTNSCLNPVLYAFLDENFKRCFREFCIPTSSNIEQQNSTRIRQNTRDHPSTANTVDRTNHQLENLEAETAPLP
# Target sequence (P41143 whole entry, looked up): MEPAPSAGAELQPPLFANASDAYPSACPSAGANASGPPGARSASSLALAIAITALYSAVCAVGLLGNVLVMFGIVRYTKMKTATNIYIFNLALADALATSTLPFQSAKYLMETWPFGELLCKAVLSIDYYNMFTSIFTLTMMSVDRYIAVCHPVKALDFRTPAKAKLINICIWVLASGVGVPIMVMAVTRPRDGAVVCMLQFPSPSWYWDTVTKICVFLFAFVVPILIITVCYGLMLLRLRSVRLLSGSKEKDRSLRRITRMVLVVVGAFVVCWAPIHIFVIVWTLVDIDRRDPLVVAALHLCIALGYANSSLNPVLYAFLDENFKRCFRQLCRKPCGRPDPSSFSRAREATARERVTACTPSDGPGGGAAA
# HTR5A inv ag: HTR5A inverse agonists in luminescence cell assay, primary screen, counter-screen for OPRM1-OPRD1 heterodimer inverse agonist project, full-deck HTS; inhibition, % at 9.3 µM; AID 504634, 2011; HTR5A cell line, inverse agonism; 5-hydroxytryptamine receptor 5A (Homo sapiens), P47898; actives 0.083% (n = 340,000); in the data active = inhibition mostly above about 23%, no sharp cut-off; inactive = mostly below about 18%;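 also: 0% = cells with DMSO and 100% = no-cell wells with DMSO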
# OPRM1-OPRD1 inv: inverse agonists of MOR-DOR heterodimerization, primary screen, cell-based, luminescence | cell-based MOR-DOR heterodimer luminescence, inverse agonism | actives 0.21% (n = 340,000) | inhibition, % at 9.3 µM | Mu-type opioid receptor (Homo sapiens) + Delta-type opioid receptor (Homo sapiens), … | AID 504357, 2011; in the data active = inhibition above about 22%, passing the limit was not always enough;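 also: 0% = cells with DMSO and 100% = wells without cells with DMSO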
# HTR5A ag ctr: HTR5A agonists in luminescence cell assay, primary screen, counter-screen for OPRM1-OPRD1 heterodimer agonist project, full-deck HTS | 5-hydroxytryptamine receptor 5A (Homo sapiens), P47898 | activation, % at 9.3 µM | actives 0.61% (n = 340,000) | AID 504692, 2011 | cell-based; in the data active = activation mostly above about 9.5%, no sharp cut-off; inactive = mostly below about 7.6%;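 also: 0% = cells with vehicle only and 100% = reference agonist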
# MOR-DOR ag-2: OPRM1-OPRD1 heterodimerization promoters, counter-screen for HTR5A agonist project, cell-based, luminescence; shares compounds with HTR5A ag ctr; U2OS counter-screen cells, complementation luminescence, 3 h; activation, % at 9.3 µM; actives 13% (n = 800); AID 504913, 2011
# HTR5A ag conf: HTR5A agonists, retest of hits, confirmation, cell-based, luminescence; activation, % at 9.3 µM; shares compounds with HTR5A ag ctr; actives 17% (n = 800); HTR5A agonist cell assay; in the data active = activation above about 17%;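 also: 0% = cells with vehicle only and 100% = full reference agonist response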
# Starred values were filed as active, the others as inactive; x = not tested or not shown. Rule as the data show it, unless noted: active = activation above about 18%; inactive = the rest.
SMILES,MOR-DOR ag-1,HTR5A inv ag,OPRM1-OPRD1 inv,HTR5A ag ctr,MOR-DOR ag-2,HTR5A ag conf
Fc1ccc(C(c2nnnn2C2CCCC2)N2CCN(Cc3ccccc3)CC2)cc1 (stereo not given),-0.6,-39.5,2.7,18.0*,6.3,1.4
COc1ccc(S(=O)(=O)N2CCN(Cc3cc(=O)n4ccccc4n3)CC2)cc1,1.1,-39.6,-4.5,16.0*,1.1,-2.2
O=C(NCc1ccccn1)c1ccc(Cn2c(=S)[nH]c3ccc(Br)cc3c2=O)cc1,-0.3,-10.4,1.5,3.8,x,x
CNS(=O)(=O)c1cccc(C(=O)OCC(=O)c2c(N)n(Cc3ccccc3)c(=O)n(C)c2=O)c1,-3.9,2.9,15.2,-1.2,x,x
Cc1cccc(C(=O)NNC(=O)c2c(O)c3ccccc3n(C)c2=O)c1,1.9,-50.6,-9.9,18.9*,2.6,7.1
CC1CCCN(C(=O)c2ccc(-c3ccccc3Cl)o2)C1 (stereo not given),5.4,-13.4,-35.8,-2.6,x,x
O=C(NCCc1c[nH]c2ccccc12)c1cccc(S(=O)(=O)Nc2ccccc2Cl)c1,-1.6,1.6,7.9,-0.4,x,x
Cc1cc(=O)[nH]c(Nc2ccccc2C)n1,-0.6,-0.8,2.8,0.2,x,x
Cc1ccccc1N1CCN(C(=O)NCc2cccc(Cl)c2)CC1,1.7,-7.8,-14.2,-2.5,x,x
O=C(O)/C=C/C(=O)N1CCN(c2ccccc2F)CC1,-2.8,15.7,15.0,-1.7,x,x
COc1ccc(C(=O)NC(=S)Nc2nnn(C)n2)cc1,-6.0,21.0,27.1,-3.1,x,x
CCOc1cc(N2CCOCC2)c(OCC)cc1NC(=O)c1cc(-c2ccco2)nc2ccccc12,14.8,-23.7,-87.5,24.1*,95.6*,7.9
Cc1[nH]n(-c2ccc([N+](=O)[O-])cc2)c(=O)c1C=NCCc1c[nH]c2ccccc12,0.9,-100.5,-4.6,34.3*,2.6,9.8
CC(Oc1cccc(F)c1)C(=O)Nc1ccc(N2CCOCC2)cc1 (stereo not given),-0.3,-47.6,1.4,17.2*,1.5,0.4
COc1ccc(C(=O)CCC(=O)NCCc2c[nH]c3ccccc23)cc1,-4.5,-156.4,20.1,44.3*,0.2,42.1*
Cn1cccc1C(C#N)(CC#N)c1cccc(F)c1C#N (stereo not given),-2.7,0.4,12.5,-0.2,x,x
COc1ccc(-c2cc3cc(F)ccc3cn2)cc1,5.2,-65.4,-30.5,24.3*,22.4*,-1.0
COc1cccc2[nH]c(C(=O)NCc3ccccc3)cc12,-2.2,-13.3,10.5,3.6,x,x
CCOC(=O)c1c(C)[nH]c(C(=O)CSc2ccc(Cl)cc2)c1C,2.4,-29.6,-12.8,15.0*,3.8,9.0
O=C(Cn1nnc(-c2cccs2)n1)Nc1ccccc1C(F)(F)F,0.0,-10.2,0.0,3.6,x,x
CCOc1ccc(S(=O)(=O)N2CCOCC2)cc1NC(=O)CN1C(=O)NC(C)(c2ccccc2)C1=O (stereo not given),-0.9,6.7,5.6,-2.4,x,x
CSc1ccccc1-c1n[nH]c(=S)o1,-1.4,3.5,7.1,-1.3,x,x
O=S(=O)(NCc1ccc2c(c1)OCO2)c1ccc(F)c(F)c1,-1.1,-19.1,5.6,14.9*,1.1,2.1
Cc1nnc(SCc2ccc(C(=O)O)cc2)s1,-1.8,-17.5,9.4,16.3*,2.4,2.2
COc1ccc(/C=N/NC(=O)CNS(=O)(=O)c2ccccc2)cc1,-3.6,-52.2,14.2,20.5*,-0.6,-1.7
SMILES,MOR-DOR ag-1,HTR5A inv ag,OPRM1-OPRD1 inv,HTR5A ag ctr,MOR-DOR ag-2,HTR5A ag conf
CC[C@H]1CCCCc2ccccc2[C@@H](C(=O)C[C@@H](O)CC(C)=O)OC1=O,-1.8,11.5,8.4,-3.3,x,x
CN1C/C(=C/c2ccccc2[N+](=O)[O-])C(=O)/C(=C\c2ccccc2[N+](=O)[O-])C1,8.6,-13.9,-37.6,3.6,x,x
Cc1cc(OC(=O)c2ccccc2Cl)cc(=O)n1C,1.8,-2.5,-7.4,15.7*,123.0*,-3.8
O=C(N/N=C/c1ccc(O)cc1)c1ccc(COc2cc(Cl)ccc2Cl)o1,7.0,-42.5,-40.3,14.4*,41.1*,1.7
C/C=C/C=[N+](\[O-])C(C)/C(=N/O)c1ccc(F)cc1 (stereo not given),-1.6,-39.6,7.9,16.6*,0.8,-0.8
Cc1csc(=Nc2c(C)n(C)n(-c3ccccc3)c2=O)n1-c1ccccc1,0.6,2.7,-3.1,3.6,x,x
O=C1OCc2cccc3cccc1c23,-0.2,-6.2,1.3,-0.6,x,x
COc1ccc(C(=O)CC(=O)C(=O)NCCc2cccc(C)c2)cc1,1.5,-42.4,-9.2,15.9*,0.3,4.8
CCC(C)(C)C1CCC2(CC1)NC(=O)N(CC(=O)NCCc1c[nH]c3ccccc13)C2=O (stereo not given),0.9,-51.9,-3.6,18.7*,1.9,8.0
CCCCCCCCCCn1c2c(c(=N)c3c1CCC3)CCC2,4.3,-50.6,-23.0,34.5*,9.8,12.6
C/C(CC(=O)Nc1ccc(N(C)C)cc1)=N\NC(=O)c1ccccn1,-3.2,-9.3,14.9,-3.5,x,x
CC(=O)Oc1ccccc1C(=O)NC(C)CCc1ccccc1 (stereo not given),-3.3,-13.4,15.4,3.6,x,x
Cc1cccc(N2CCN(C(=S)Nc3ccc4nc5n(c(=O)c4c3)CCCCC5)CC2)c1C,2.2,-11.4,-11.1,4.0,x,x
Cn1c(N/N=C2\CCCc3ccccc32)nc2c1c(=O)n(Cc1ccc(F)cc1)c(=O)n2C,0.9,-16.9,-5.7,14.9*,0.1,12.4
CCN1CCN(C2=C(NS(=O)(=O)c3ccc(NC(C)=O)cc3)C(=O)c3ccccc3C2=O)CC1,-0.5,0.6,2.6,-0.1,x,x
O=C(Nc1ccc(N2CCN(Cc3ccccc3F)CC2)cc1)c1ccc([N+](=O)[O-])o1,8.0,-23.2,-42.6,25.1*,-1.8,-0.9
O=C(C1CC(=O)N(c2ccccc2F)C1)N1CCOCC1 (stereo not given),-1.4,-1.4,5.7,0.6,x,x
Oc1cccc2ccc(Nc3ccccn3)nc12,0.5,21.6,-2.5,15.5*,-2.5,9.0
Cc1cc(C)c(C#N)c(SCC(=O)Nc2cccc(S(=O)(=O)N3CCCC3)c2)n1,11.9,-45.3,-76.6,15.0*,-3.7,-1.1
CC(CCc1ccccc1)NS(=O)(=O)c1ccccc1F (stereo not given),2.6,-18.8,-16.5,12.4,x,x
COc1ccc(S(=O)(=O)NCCCN2CCCC2=O)cc1OC,-1.6,-33.3,10.7,4.1,x,x
O=C(CNc1cccc(C(F)(F)F)c1)Nc1cccc(S(=O)(=O)N2CCCC2)c1,3.1,-46.7,-12.5,19.2*,5.4,14.4
COc1cccc(N=C(N)N=C(N)N)c1,0.3,-42.8,-1.5,16.5*,2.2,1.6
Clc1ccc(C(c2nnnn2C2CCCC2)N2CCN(Cc3ccncc3)CC2)cc1 (stereo not given),-1.0,-9.3,4.4,0.8,x,x
COc1ccc(CCNC(=O)/C=C\c2ccccc2)cc1OC,-0.9,5.8,5.0,-1.7,x,x
